# Test results published in the supplement of paper PMC12282887.
# ± gives the standard deviation of the averaged measurements.
# How the values were obtained:
# Experiment in all cases: promoter activity interaction Z-score (Lux/OD deviation from empty-vector control); higher = stronger promoter induction by the compound
# [1] = system: E. coli BW25113 acrABp lux reporter
# In short: (§1)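 OD600 and luminescence of E. coli BW25113 reporter cultures (40 µl LB Lennox, 384-well plates, 37°C) were measured every 30 min for 12 h. Integration ran over 0–8 h for wild type or 1–9 h for deletion strains, and wells with growth below 10% of the median were dropped. The score is the Z-transformed residual of growth-normalised luminescence fitted against a control.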
# [2] = system: E. coli BW25113 marRABp lux reporter
# In short: as §1
# [3] = system: E. coli BW25113 micFp lux reporter
# In short: as §1
# [4] = system: E. coli BW25113 ompFp lux reporter
# In short: as §1
# [5] = system: E. coli BW25113 robp lux reporter
# In short: as §1
# [6] = system: E. coli BW25113 soxSp lux reporter
# In short: as §1
# [7] = system: E. coli BW25113 tolCp lux reporter
# In short: as §1
# [8] = 1.3 µg/ml, genetic background: wild type
# [9] = 1.3 µg/ml, genetic background: ΔmarA
# [10] = 1.3 µg/ml, genetic background: Δrob
# [11] = 1.3 µg/ml, genetic background: ΔsoxS
# [12] = 2.5 µg/ml, genetic background: wild type
# [13] = 2.5 µg/ml, genetic background: ΔmarA
# [14] = 2.5 µg/ml, genetic background: Δrob
# [15] = 2.5 µg/ml, genetic background: ΔsoxS
# [16] = 5 µg/ml, genetic background: wild type
# [17] = 5 µg/ml, genetic background: ΔmarA
# [18] = 5 µg/ml, genetic background: Δrob
# [19] = 5 µg/ml, genetic background: ΔsoxS
# [20] = 10 µg/ml, genetic background: wild type
# [21] = 10 µg/ml, genetic background: ΔmarA
# [22] = 10 µg/ml, genetic background: Δrob
# [23] = 10 µg/ml, genetic background: ΔsoxS
smiles,measurement,setting,value
C/C=C/C/C=C/CCC(=O)[C@H]1O[C@H]1C(N)=O [Cerulenin],promoter activity interaction Z-score,[1]; [8],-0.125 ± 0.083
same,promoter activity interaction Z-score,[1]; [9],0.156 ± 2.5
same,promoter activity interaction Z-score,[1]; [10],-0.449 ± 0.14
same,promoter activity interaction Z-score,[1]; [11],-0.289 ± 0.15
same,promoter activity interaction Z-score,[1]; [12],-0.467 ± 0.3
same,promoter activity interaction Z-score,[1]; [13],-0.0359 ± 0.66
same,promoter activity interaction Z-score,[1]; [14],-0.976 ± 0.19
same,promoter activity interaction Z-score,[1]; [15],-0.932 ± 0.045
same,promoter activity interaction Z-score,[1]; [16],-0.444 ± 0.41
same,promoter activity interaction Z-score,[1]; [17],-0.831 ± 1.3
same,promoter activity interaction Z-score,[1]; [18],-0.767 ± 0.071
same,promoter activity interaction Z-score,[1]; [19],-1.14 ± 0.31
same,promoter activity interaction Z-score,[1]; [20],-0.873 ± 0.42
same,promoter activity interaction Z-score,[1]; [21],-0.628 ± 0.16
same,promoter activity interaction Z-score,[1]; [22],-1.08 ± 0.23
same,promoter activity interaction Z-score,[1]; [23],-1.52 ± 0.22
same,promoter activity interaction Z-score,[2]; [8],-0.429 ± 0.45
same,promoter activity interaction Z-score,[2]; [9],-0.469 ± 0.27
same,promoter activity interaction Z-score,[2]; [10],-0.456 ± 0.13
same,promoter activity interaction Z-score,[2]; [11],-0.416 ± 0.089
same,promoter activity interaction Z-score,[2]; [12],-0.654 ± 0.29
same,promoter activity interaction Z-score,[2]; [13],-0.403 ± 0.076
same,promoter activity interaction Z-score,[2]; [14],-0.662 ± 0.091
same,promoter activity interaction Z-score,[2]; [15],-0.444 ± 0.12
same,promoter activity interaction Z-score,[2]; [16],-0.892 ± 0.19
same,promoter activity interaction Z-score,[2]; [17],-0.779 ± 0.41
same,promoter activity interaction Z-score,[2]; [18],-0.818 ± 0.011
same,promoter activity interaction Z-score,[2]; [19],-0.796 ± 0.034
same,promoter activity interaction Z-score,[2]; [20],-0.948 ± 0.37
same,promoter activity interaction Z-score,[2]; [21],-0.377 ± 0.77
same,promoter activity interaction Z-score,[2]; [22],-1.01 ± 0.028
same,promoter activity interaction Z-score,[2]; [23],-0.994 ± 0.11
same,promoter activity interaction Z-score,[3]; [8],-0.474 ± 0.33
same,promoter activity interaction Z-score,[3]; [9],-0.0522 ± 0.1
same,promoter activity interaction Z-score,[3]; [10],-0.112 ± 0.0041
same,promoter activity interaction Z-score,[3]; [11],-0.269 ± 0.047
same,promoter activity interaction Z-score,[3]; [12],-0.545 ± 0.087
same,promoter activity interaction Z-score,[3]; [13],0.0153 ± 0.15
same,promoter activity interaction Z-score,[3]; [14],-0.217 ± 0.13
same,promoter activity interaction Z-score,[3]; [15],-0.157 ± 0.23
same,promoter activity interaction Z-score,[3]; [16],-0.73 ± 0.2
same,promoter activity interaction Z-score,[3]; [17],-0.0985 ± 0.11
same,promoter activity interaction Z-score,[3]; [18],-0.316 ± 0.094
same,promoter activity interaction Z-score,[3]; [19],-0.417 ± 0.0084
same,promoter activity interaction Z-score,[3]; [20],-0.803 ± 0.19
same,promoter activity interaction Z-score,[3]; [21],-0.112 ± 0.028
same,promoter activity interaction Z-score,[3]; [22],-0.428 ± 0.056
same,promoter activity interaction Z-score,[3]; [23],-0.177 ± 0.14
same,promoter activity interaction Z-score,[4]; [8],0.448 ± 0.98
same,promoter activity interaction Z-score,[4]; [9],-0.174 ± 0.032
same,promoter activity interaction Z-score,[4]; [10],0.809 ± 0.68
same,promoter activity interaction Z-score,[4]; [11],0.456 ± 0.65
same,promoter activity interaction Z-score,[4]; [12],0.281 ± 0.58
same,promoter activity interaction Z-score,[4]; [13],0.575 ± 1.4
same,promoter activity interaction Z-score,[4]; [14],0.286 ± 1.6
same,promoter activity interaction Z-score,[4]; [15],0.108 ± 0.82
same,promoter activity interaction Z-score,[4]; [16],0.0997 ± 0.61
same,promoter activity interaction Z-score,[4]; [17],-0.516 ± 0.26
same,promoter activity interaction Z-score,[4]; [18],-0.143 ± 0.79
same,promoter activity interaction Z-score,[4]; [19],-0.26 ± 1
same,promoter activity interaction Z-score,[4]; [20],-0.484 ± 0.16
same,promoter activity interaction Z-score,[4]; [21],-0.179 ± 1.2
same,promoter activity interaction Z-score,[4]; [22],-0.74 ± 0.62
same,promoter activity interaction Z-score,[4]; [23],-0.034 ± 1
same,promoter activity interaction Z-score,[5]; [8],-0.713 ± 0.68
same,promoter activity interaction Z-score,[5]; [9],-0.524 ± 0.17
same,promoter activity interaction Z-score,[5]; [10],-0.0923 ± 0.31
same,promoter activity interaction Z-score,[5]; [11],-0.398 ± 0.41
same,promoter activity interaction Z-score,[5]; [12],-0.365 ± 0.25
same,promoter activity interaction Z-score,[5]; [13],1.47 ± 0.041
same,promoter activity interaction Z-score,[5]; [14],-0.839 ± 0.52
same,promoter activity interaction Z-score,[5]; [15],-0.254 ± 0.55
same,promoter activity interaction Z-score,[5]; [16],-0.743 ± 0.19
same,promoter activity interaction Z-score,[5]; [17],-0.973 ± 0.24
same,promoter activity interaction Z-score,[5]; [18],-0.585 ± 0.0081
same,promoter activity interaction Z-score,[5]; [19],-1.25 ± 0.42
same,promoter activity interaction Z-score,[5]; [20],-0.802 ± 0.13
same,promoter activity interaction Z-score,[5]; [21],-0.285 ± 0.72
same,promoter activity interaction Z-score,[5]; [22],-0.242 ± 0.94
same,promoter activity interaction Z-score,[5]; [23],-1.2 ± 0.47
same,promoter activity interaction Z-score,[6]; [8],0.113 ± 0.13
same,promoter activity interaction Z-score,[6]; [9],0.192 ± 0.091
same,promoter activity interaction Z-score,[6]; [10],0.247 ± 0.027
same,promoter activity interaction Z-score,[6]; [11],0.367 ± 0.43
same,promoter activity interaction Z-score,[6]; [12],0.186 ± 0.013
same,promoter activity interaction Z-score,[6]; [13],0.183 ± 0.076
same,promoter activity interaction Z-score,[6]; [14],0.113 ± 0.03
same,promoter activity interaction Z-score,[6]; [15],0.157 ± 0.38
same,promoter activity interaction Z-score,[6]; [16],0.112 ± 0.028
same,promoter activity interaction Z-score,[6]; [17],0.138 ± 0.17
same,promoter activity interaction Z-score,[6]; [18],0.18 ± 0.047
same,promoter activity interaction Z-score,[6]; [19],0.17 ± 0.56
same,promoter activity interaction Z-score,[6]; [20],-0.107 ± 0.23
same,promoter activity interaction Z-score,[6]; [21],-0.0897 ± 0.034
same,promoter activity interaction Z-score,[6]; [22],-0.133 ± 0.19
same,promoter activity interaction Z-score,[6]; [23],0.572 ± 1.2
same,promoter activity interaction Z-score,[7]; [8],-1.14 ± 0.49
same,promoter activity interaction Z-score,[7]; [9],-0.979 ± 0.76
same,promoter activity interaction Z-score,[7]; [10],-0.746 ± 0.32
same,promoter activity interaction Z-score,[7]; [11],-0.768 ± 0.23
same,promoter activity interaction Z-score,[7]; [12],-0.464 ± 0.17
same,promoter activity interaction Z-score,[7]; [13],-0.204 ± 1.3
same,promoter activity interaction Z-score,[7]; [14],-1.38 ± 0.2
same,promoter activity interaction Z-score,[7]; [15],-0.639 ± 0.61
same,promoter activity interaction Z-score,[7]; [16],-0.559 ± 0.033
same,promoter activity interaction Z-score,[7]; [17],-0.9 ± 0.62
same,promoter activity interaction Z-score,[7]; [18],-1.25 ± 0.71
same,promoter activity interaction Z-score,[7]; [19],-1.5 ± 0.1
same,promoter activity interaction Z-score,[7]; [20],-0.737 ± 0.051
same,promoter activity interaction Z-score,[7]; [21],-1.7 ± 0.36
same,promoter activity interaction Z-score,[7]; [22],-0.996 ± 0.2
same,promoter activity interaction Z-score,[7]; [23],-0.404 ± 0.65
